Compound activity deposited in PubChem by National Center for Advancing Translational Sciences (NCATS).
Pf growth 96h = Primary qHTS for delayed death inhibitors of the malarial parasite plastid, 96 hour incubation; AID 504834, 2011; P. falciparum luciferase reporter growth, 96 h; hit rate 6.9% among 320,000; Potency, µM (titrated, usually from 28.7 µM), for inactives: at the top dose activity change, negative = inhibition, usual class: inhibitors; further: on the % scale 0 is the no-effect control and ±100 the full control effect
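Cell-based qHTS: luciferase-tagged P. falciparum in erythrocytes (2% hematocrit, 0.05% parasitemia final) incubated with compounds for 96 hours, 37 C, 5% CO2; luciferase detection reagent then added and luminescence measured.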
Pf growth 48h = Primary qHTS for delayed death inhibitors of the malarial parasite plastid, 48 hour incubation; P. falciparum luciferase growth in erythrocytes, 48 h; Potency, µM (titrated, usually from 28.7 µM), for the others: top-dose activity change, negative = inhibition, hits mostly inhibitors; hit rate 5.9% among 310,000; AID 504832, 2011; further: on the % scale 0 is the no-effect control and ±100 the full control effect
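Cell-based growth assay: transgenic P. falciparum expressing firefly luciferase, cultured in red cells within RPMI 1640 containing 0.5% w/v Albumax, 24 mM bicarbonate and gentamycin. A drop in luciferase activity indicates inhibition.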
NS1 function inh = qHTS Assay for Inhibitors of Influenza NS1 Protein Function | hit rate 0.4% among 270,000 | Potency, µM (highest dose often 46.1 µM), for inactives: top-dose activity, positive = more growth; calls by dose curve; further: actives are rising curves; nearly all actives have a fitted effect of over 50% in size
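A cell-based growth assay was used: compounds that relieve NS1-induced slow growth of budding yeast raise OD600. Assay medium was yeast nitrogen base with ammonium sulphate and -URA supplement, pH 6.0, with 2% galactose.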
SARS PLpro yeast = qHTS of Yeast-based Assay for SARS-CoV PLP | S. cerevisiae expressing SARS-CoV PLpro, growth rescue | Potency, µM (doses to about 32.9 µM), inactives show top-dose activity, positive = growth rescue, usual class: activators | hit rate 0.19% among 330,000 | AID 485353, 2010; calls by dose curve; further: 0% is about no effect; nearly all actives have a fitted effect of over 55% in size
RE007 growth inh = qHTS Assay for Inhibitors of the HIV-1 protein Vpr; S. pombe RE007 Vpr strain, BacTiter-Glo ATP luminescence, 24 h; hit rate 0.21% among 360,000; AID 651644, 2012; Potency, µM (doses to about 92.2 µM), for inactives: top-dose activity change, negative = less growth, usual class: inhibitors; active means well fitted falling curve with a large enough effect; inconclusive means small, poorly fitted or top-dose-only effect; inactive means no such curve, though single readings can be large or run the other way; further: on the % scale 0 is the no-effect control and ±100 the full control effect; nearly all actives have a fitted effect of over 50% in size
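Fission yeast RE007 carrying one integrated HIV-1 vpr copy, seeded at OD 0.01 in PMG+AL medium with 23 nL pinned compound. Grown 24 h at 30 degrees; viability read by BacTiter-Glo luminescence after 5 min.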
An asterisk follows results filed as active; u = inconclusive; x = no result shown; [ ] = dose if it differs, or a comment. Compounds with a hit are over-represented: about 9.5% of the library has one in this group of screens. Unless noted, the call rests on the fitted dose curve; in most records, active means well fitted inhibition curve with a large enough effect; inconclusive means small, poorly fitted or top-dose-only effect, or another doubt; inactive means no such curve, though single readings can be large or run the other way. Potency means the concentration at half of the fitted maximal effect.

SMILES | Pf growth 96h | Pf growth 48h | NS1 function inh | SARS PLpro yeast | RE007 growth inh
COc1cc(/C=C2/SC(=S)N(CC(=O)O)C2=O)ccc1OC(=O)c1ccco1 | -0.5% | 36.0% | 25.6% | 0.9% | -18.5%
O=C(N/N=C/c1ccc(-c2cccc(C(F)(F)F)c2)o1)c1cccc(F)c1 | u | 11.7µM* | 6.1% | -17.3% | -26.2%
CC1CCN(C(CC(=O)c2ccccc2)C(=O)c2ccccc2)CC1 (configuration not stated) | x | x | x | x | 4.47µM*
Cc1noc(C)c1NC(=O)Nc1cccc2c1O[C@H](CN(C)S(=O)(=O)c1cn(C)cn1)[C@@H](C)CN([C@H](C)CO)C2=O | x | x | x | -3.2% | 5.5%
CNC(=O)Oc1ccc2c(c1)[C@]1(C)CCN(C)C1N2C (some centres not stated) | 14.7µM* | 13.1µM* | x | x | 11.2%
Cc1c(-c2cccc(Cl)c2)nc2ccccc2c1C(=O)OCC(=O)Nc1ccc2c(c1)OCO2 | 2.08µM* | u | 10.3% | 0.5% | u
Cc1ccccc1-c1cc2nc(Oc3cccc4ccccc34)n(C)c(=O)c2s1 | x | x | x | x | 3.1%[18.4 µM]
Cc1c(-c2cccc(Cl)c2)nc2ccccc2c1C(=O)NC1CC1 | 10.4µM* | -23.8% | 0.9% | 0.3% | 3.7%
CC(C)CCn1c(N)c(C(=O)NCc2cccs2)c2nc3ccccc3nc21 | u | 0.828µM* | 15.7% | -8.0% | 11.2%
Cc1ccc(CN2CCSc3ccc(C(=O)NCCCN4CCN(C)CC4)cc32)cc1 | u | 14.7µM* | -1.1% | -4.6% | 13.6%
Cn1c2ccccc2c(=O)c2c(=O)n(-c3ccc(F)cc3)c(C3CCCCC3)nc21 | x | x | x | x | -0.1%
O=C(c1cccc(S(=O)(=O)N2CCN(c3ccc(F)cc3)CC2)c1)N1CCN(c2ccccc2O)CC1 | x | x | x | x | -3.5%
COCCCNC(=O)c1c(N)n(/N=C/c2cccs2)c2nc3ccccc3nc12 | 0.0% | 3.7% | 4.5% | 4.9% | -3.0%
Cc1c(C(=O)N2CCC(C)(C(=O)NS(=O)(=O)C3CC3)C2)oc2ccccc12 (configuration not stated) | x | x | x | x | -1.6%
COc1ccc(Cl)cc1NC(=O)C1CCCN(S(=O)(=O)c2cccc3nonc23)C1 (configuration not stated) | x | u | 5.9% | 11.0% | 5.4%
CO/N=C(/C(=O)N[C@@H]1C(=O)N2C(C(=O)O)=C(COC(N)=O)CS[C@H]12)c1ccco1 | 16.9µM* | 15.1µM* | x | x | x
CCOc1cc(OCC)cc(C(=O)N2CCC[C@H]2C(=O)N2CCC[C@H]2C(=O)N[C@@H](C)c2ccccc2)c1 | x | x | x | x | 2.2%
CC(/C=C1\SC(=S)N(NC(=O)c2ccc(C)cc2)C1=O)=C\c1ccccc1 | 8.3% | 20.3% | 8.1% | -4.3% | -0.9%
COc1ccc(CCN(Cc2cc3cccc(C)c3[nH]c2=O)C(=O)NC2CCCCC2)cc1OC | 2.94µM* | x | 0.9% | 12.3% | -11.7%
COc1ccccc1-c1sc2ccccc2c1-c1ccc2c(c1)OCO2 | 5.22µM* | 4.65µM* | 3.1% | 0.4% | -15.2%
COc1ccccc1CNC(=O)CCCc1nnc2n(C)c(=O)c3sccc3n12 | -17.0% | 14.2% | 5.7% | 1.9% | 2.7%
CC(/C=C1\SC(=S)N(c2ccc(C(=O)O)cc2)C1=O)=C\c1ccccc1 | u | 4.65µM* | -1.9% | -0.8% | -3.2%
CCN(CC)CCCN(Cc1cc2ccc(C)c(C)c2[nH]c1=O)C(=O)NC1CCCCC1 | 9.28µM* | u | 5.8% | 8.1% | -14.4%
O=C1C=C(c2cccs2)CC(c2cccs2)C1n1cnc([N+](=O)[O-])c1 (configuration not stated) | x | u | -4.2% | 2.7% | -11.5%
COCCNC(=O)c1c(N)n(CCCn2ccnc2)c2nc3ccccc3nc12 | u | 7.38µM* | 4.7% | -1.2% | 32.4%
SMILES | Pf growth 96h | Pf growth 48h | NS1 function inh | SARS PLpro yeast | RE007 growth inh
COCC(=O)Nc1ccc(N2CCCC2)c(S(=O)(=O)Nc2ccccc2OC)c1 | 5.22µM* | 2.62µM* | x | 0.5% | -3.6%
Cc1ncc(CN2CCCC(C(=O)c3sccc3C)C2)s1 (configuration not stated) | 11.7µM* | -15.7% | -1.1% | 0.8% | 4.3%
O=C(NCCCN1CCCCC1)c1ccc2c(c1)NC(=O)c1ccccc1S2 | u | u | -11.6% | 3.7% | 1.6%
O=C1C=C(c2ccccc2)C[C@H](c2cccs2)[C@H]1n1cnc([N+](=O)[O-])c1 | u | 13.1µM* | 1.1% | -3.1% | -9.6%
O=C1Nc2cc(C(=O)NCCCN3CCCC3)ccc2S/C1=C/c1ccccc1F | 13.1µM* | u | 2.2% | -3.4% | -6.7%
Cc1ccc(C)c(N2CCN(C(=O)CCNS(=O)(=O)c3ccc4c(c3)oc(=O)n4C)CC2)c1 | 1.65µM* | -29.5% | 15.8% | 1.3% | 3.6%
O=C1CNC(=S)N1CCCc1ccccc1 | 9.2% | 21.4% | -5.6% | -1.2% | -3.7%
Cc1ccc2cc(CN(CC3CCCO3)C(=O)NC3CCCCC3)c(=O)[nH]c2c1C (configuration not stated) | 3.4% | 9.2% | 0.1% | 3.1% | -8.0%
CN1CCCN(C)C1c1cc([N+](=O)[O-])ccc1O | x | x | -47.9% | x | x
COc1ccccc1NS(=O)(=O)c1cc(NC(=O)C(C)NC(N)=O)ccc1N1CCCC1 (configuration not stated) | u | u | x | 2.9% | -2.0%
Cn1c(=O)oc2cc(S(=O)(=O)NCCC(=O)N3CCN(c4ccccc4)CC3)ccc21 | 13.1µM* | u | -1.7% | -1.9% | -3.6%
Cc1ccc(NC(=O)c2ccc(Cl)c(S(=O)(=O)NCC3CCCO3)c2)c(O)c1 (configuration not stated) | 6.57µM* | u | 3.5% | 3.7% | 3.8%
Cc1nn(C)c(C)c1CNC(=O)c1cc2n(n1)C(C(F)(F)F)CC(c1cccs1)N2 (configuration not stated) | 7.38µM* | -6.2% | -9.6% | 2.2% | 6.0%
O=C(NCCN1CCOCC1)c1ccc2c(c1)N(Cc1cccc(F)c1)C(=O)c1ccccc1S2 | -12.8% | u | x | 2.7% | -3.1%
Cc1ccc(NC(=O)CCNS(=O)(=O)c2ccc3c(c2)oc(=O)n3C)c(C)c1 | 11.7µM* | u | -0.7% | 6.1% | -3.7%
COc1ccc(S(=O)(=O)N2CCN(CC(=O)N3CCc4ccccc4C3)CC2)cc1OC | 9.28µM* | u | x | 2.4% | 10.0%
O=C(C1CC(=O)N(c2ccc(Cl)cc2)C1)N1CCOCC1 (configuration not stated) | 30.5% | 10.4% | 5.8% | -0.1% | -17.7%
Cc1ccc(CN2C(=O)c3ccccc3Sc3ccc(C(=O)NCCCN4CCOCC4)cc32)cc1 | 43.9% | 11.7µM* | -3.9% | 22.5% | 6.1%
COC(=O)c1cc(S(=O)(=O)N2CCCC2=O)c(Cl)cc1Cl | 10.4µM* | u | 4.0% | -0.6% | -3.8%
CCOC(=O)c1c(CSc2cccs2)n(C)c2cc(Br)c(O)c(CN(C)C)c12 | 14.9% | 13.1µM* | 7.9% | 0.1% | -14.3%
